Compounds with a hit are over-represented: about 11% of the library has one in this group of screens.
AMA1-RON2 inh = qHTS for Inhibitors of AMA1-RON; Towards Development of Antimalarial Drug Lead: Primary Screen | AlphaScreen AMA1-biotinylated RON2 peptide binding | Potency, µM (series often up to 58.2 µM), for inactives: top-dose activity change, negative = inhibition, most hits filed as inhibitors | 360,000 tested, 0.2% active;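 further: 0% = vehicle wells and -100% = peptide control; nearly all actives have a fitted effect of over 45% in size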
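AMA1 (3D7) with his tag at 25 nM final met compounds first, then biotinylated RON2 peptide at 25 nM; detection used donor plus acceptor beads, 10 µg/mL apiece, read by AlphaScreen after 30 min at room temperature.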
Pf growth 96h = Primary qHTS for delayed death inhibitors of the malarial parasite plastid, 96 hour incubation; 320,000 tested, 6.9% active; Potency, µM (top dose mostly 28.7 µM), inactives show top-dose activity change, negative = inhibition, hits mostly inhibitors; P. falciparum luciferase reporter growth, 96 h; further: on the % scale 0 is the no-effect control and ±100 the full control effect
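Parasite growth measured via integrated firefly luciferase reporter in P. falciparum. Infected erythrocytes at 2% hematocrit, 0.05% parasitemia final were treated 96 hours at 37 C under 5% CO2, and luminescence was read.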
Pf growth 48h = Primary qHTS for delayed death inhibitors of the malarial parasite plastid, 48 hour incubation; P. falciparum luciferase growth in erythrocytes, 48 h; AID 504832, 2011; Potency, µM (series often up to 28.7 µM), inactives show at the top dose activity change, negative = inhibition, most hits filed as inhibitors; 310,000 tested, 5.9% active; further: on the % scale 0 is the no-effect control and ±100 the full control effect
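Erythrocytes infected with P. falciparum carrying an integrated firefly luciferase reporter (2% hematocrit, 0.1% parasitemia final) were exposed to compounds in RPMI 1640 with 0.5% Albumax at 37 C, 5% CO2. Growth inhibition was scored as reduced luminescence.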
NS1 inh = qHTS Assay for Inhibitors of Influenza NS1 Protein Function; AID 2326, 2010; Potency, µM (titrated, usually from 46.1 µM), for inactives: at the top dose activity, positive = more growth; 270,000 tested, 0.4% active; calls by dose curve; further: actives are rising curves; nearly all actives have a fitted effect of over 50% in size
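Growth recovery, yeast-based: influenza A NS1 expressed in S. cerevisiae causes slow growth, and suppressors are detected by OD600. The parent strain without NS1 is used as positive control.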
Sm TGR inh = qHTS Assay for the Inhibitors of Schistosoma Mansoni Peroxiredoxins. Potency, µM (top dose mostly 114 µM), without a hit: at the top dose activity change, negative = inhibition, actives largely listed as inhibitors. purified TGR, DTNB reduction, TNB absorbance 405 nm. 360,000 tested, 3% active. Schistosoma mansoni thioredoxin glutathione reductase (TGR), Q962Y6. AID 485364, 2010; further: on the % scale 0 is the no-effect control and ±100 the full control effect; nearly all actives have a fitted effect of over 60% in size
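Kinetic colorimetric format: TGR-catalysed, NADPH-driven DTNB reduction monitored via TNB absorbance. Enzyme dispensed at 20 nM; compound exposure 15 min at room temperature before reaction start.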
Active calls of the source: *; ? = inconclusive; . = no result given; [ ] = dose if it differs, or a comment. Unless noted, the call rests on the fitted dose curve; in most records, active means well fitted curve in the direction sought with a large enough effect; inconclusive means small, poorly fitted or top-dose-only effect, or another doubt; inactive means no such curve, though single readings can be large; an effect the other way counts as inactive or inconclusive. Potency means the concentration at half of the fitted maximal effect.

SMILES	AMA1-RON2 inh	Pf growth 96h	Pf growth 48h	NS1 inh	Sm TGR inh
CCOc1ccc2nc(Cl)c(C3CC(c4ccc(OC)cc4)=NN3S(C)(=O)=O)cc2c1 (stereo not given)	.	.	.	.	-2%
COC(=O)c1cc(-c2ccc(Br)cc2)c2c(=O)n(C)c(=O)n(C)c2n1	1%	5.9µM*	-11%	-6%	5%
O=C(O)CCCN1C(=O)C2C3CCC(C3)C2C1=O (stereo not given)	0%	.	.	.	.
Cc1ccc(Cn2c(=O)n(Cc3ccco3)c(=O)c3oc4ccccc4c32)cc1	.	.	.	.	-2%
CCN1CC2=C(OC(N)=C(C#N)C2c2cccs2)/C(=C\c2cccs2)C1 (stereo not given)	-4%	9.3µM*	.	2%	-21%
CSc1cccc(NC(=S)N2CCCN(Cc3ccccc3F)C2)c1	26%	-28%	?	.	11%
O=C1NC(=O)C2(Cc3c(nc4ccccn4c3=O)N3CCCCCC32)C(=O)N1Cc1ccccc1 (stereo not given)	-10%	5.2µM*	?	-39%	-13%
CCOC(=O)C1=C(C)Nc2nnnn2C1c1ccc(OC)c(Br)c1 (stereo not given)	-4%	12µM*	?	-9%	4%
C=CCNc1ncnc2c1ncn2[C@H]1CN(Cc2ccc3c(c2)OCO3)C[C@@H](CO)O1	-1%	.	.	.	.
CS(=O)(=O)Nc1ccc(C(=O)NCCSCc2ccco2)cc1	3%	.	12%	-2%	?
Cn1c(Cc2nc(-c3cnccn3)no2)nnc1SCC(=O)Nc1ccccc1	4%	?	-2%	1%	14%
CCc1ccc(NC(=O)N(Cc2cn(CC)c3ccccc23)C2CCCCC2)cc1	.	.	.	.	2%
Cc1cc(C(=O)OCC(=O)NNC(=O)c2cccs2)ccc1[N+](=O)[O-]	122%	15%	35%	.	1%
N#C/C(=C\c1cccc(Cl)c1)C(=O)c1ccccc1	6%	0%	5%	9%	50µM*
CN(C)c1ccc(CNC(=O)C2(C)Cc3c(-c4ccccc4)ccnc3O2)cc1 (stereo not given)	28µM*	.	.	.	.
CCN(CC)S(=O)(=O)c1ccc(C)c(NC(=S)NC2CCCCC2)c1	-7%	?	15µM*	-2%	-20%
O=C(C1=C(O)C(=O)N(CCN2CCOCC2)C1c1ccc(F)cc1)c1cc2ccccc2o1 (stereo not given)	-4%	?	11%	2%	28µM*
Cc1ccc(C(C(=O)NCc2ccco2)N(C(=O)Cn2nnc3ccccc32)c2ccccc2)o1 (stereo not given)	0%	15%	?	-31%	50µM*
O=C(O)CCC(=O)Nc1sc2c(c1C(=O)Nc1ccccc1)CCCCC2	29%	2.3µM*	10%	.	-10%
CCCCNc1ncnc2c1cnn2-c1ccccc1	0%	12µM*	117%	-99%	11%
CC(C)NC(=S)N(C)C1(c2ccccc2Cl)CCCCC1=O (stereo not given)	-8%	0%	3%	-12%	2%
COc1ccccc1NC(=S)NC(NC(=O)CC(C)C)C(Cl)(Cl)Cl (stereo not given)	-7%	?	15µM*	0%	1%
CCCCNc1nc(Cl)nc(Nc2ccc(C)cc2)n1	-8%	.	.	.	.
Cc1cc(-c2nc3cc(F)ccc3s2)ccc1N	23%	.	.	.	.
Clc1nc(CN2CCCCC2)nc2sc3c(c12)CCCC3	13%	?	-10%	.	20µM*
SMILES	AMA1-RON2 inh	Pf growth 96h	Pf growth 48h	NS1 inh	Sm TGR inh
COc1ccc(CN2C(=O)c3cccnc3C2=O)cc1S(=O)(=O)N1CCCC(C)C1 (stereo not given)	51%	15µM*	-16%	-3%	-8%
Cc1nc([N+](=O)[O-])cn1CC(=O)c1ccc(Cl)cc1	-1%	3%	1%	0%	4%
C[C@@H](OC(=O)N(C)Cc1ccccc1)[C@H]1O[C@]2(C)CCCC[C@H]1O2	38%	26%	24%	.	3%
COc1ccc(CCn2c(=N)c(C(=O)NC3CCCC3)cc3c(=O)n4ccccc4nc32)cc1	-8%	?	?	-4%	2%
Cc1ccccc1C(=O)Nc1c2c(nn1C(C)(C)C)CS(=O)(=O)C2	-6%	0%	12%	15%	-3%
CCC(C)(C)C1CCC2(CC1)NC(=O)N(CC(=O)N(C)CC(=O)Nc1ccccc1C(F)(F)F)C2=O (stereo not given)	-4%	?	3%	-10%	3%
CCOc1cccc2cc(C(=O)N3CCOCC3)c(=O)oc12	17%	12µM*	16%	5%	-16%
COc1ccc(-c2nc(CS(=O)(=O)CC(=O)NC3CCCCC3C)c(C)o2)cc1 (stereo not given)	9%	35%	7%	9%	?
Cc1ccc2cc(CN(CCN3CCCC3)C(=O)Nc3ccccc3)c(=O)[nH]c2c1C	-6%	?	10µM*	-4%	-4%
COc1ccc(-c2cc(C(F)(F)F)nc(SCC(=O)N3CCCCC3)n2)cc1	.	.	.	.	1%
CCOC(=O)C(CC)(CC)C(=O)/C=C/c1ccc(Br)cc1	24%	?	15µM*	-17%	12%
O=C1NC(=S)N(c2ccc(F)cc2)C(=O)/C1=C/c1ccccc1O	-1%	35%	.	-2%	?
CC(=O)Oc1ccc(N2C(=O)CC(N3CCOCC3)C2=O)cc1 (stereo not given)	-7%	.	-8%	5%	22µM*
CCCn1c(N)c(C(=O)CSc2nnc(-c3ccco3)n2Cc2ccccc2)c(=O)[nH]c1=O	-14%	0%	?	5%	0%
COc1ccc2occ(C(=O)c3coc4ccc(O)c(CN(C)C)c34)c2c1	-5%	.	8.3µM*	-4%	2%
CCc1noc(N)c1C(=O)Nc1ccc(F)c(Cl)c1	45%	63%	0%	7%	-29%
NC(=O)CSC1=Nc2ccccc2C2=NC(c3ccccc3)C(=O)N12 (stereo not given)	4%	?	2%	.	-1%

Assay outcomes (PubChem)
